Three molecules from PubChem BioAssay (EPA / NIEHS) can be followed below.

Holding throughout (conditions): mRNA level, 48 h; actives raise or lower the signal
Read-out in test [1]: matrix metalloproteinase-3 (MMP3), MMP3 (gene 4314)
Nature of the test: LTEA_HepaRG_MMP3: Life Technologies and Expression Analysis (LTEA) Assay for matrix metalloproteinase-3 (MMP3) using HepaRG (AID 2283519). The method, boiled down:
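Fluidigm-based TaqMan qRT-PCR, normalized to ACTB, GAPDH and POLR2A and fitted bidirectionally versus 0.5% DMSO, measured transcript levels. Treatment: duplicate 48 h exposures of HepaRG cells, ~100,000/well, to eight half-log concentrations topping at 100 uM.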

Read-out in test [2]: Paternally Expressed 10 (PEG10), PEG10 (gene 23089)
Nature of the test: LTEA_HepaRG_PEG10: Life Technologies and Expression Analysis (LTEA) Assay for Paternally Expressed 10 (PEG10) using HepaRG (AID 2283520). The method, boiled down: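 PEG10 transcript measured by Fluidigm qRT-PCR, normalized to three housekeeping genes, in HepaRG cells treated 48 h (highest 100 uM, half-log steps, 0.5% DMSO vehicle). Cells plated 48 h before switching to serum-free induction medium.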

Read-out in test [3]: Nuclear factor NF-kappa-B p105 subunit (Homo sapiens) (UniProt P19838)
Put plainly: LTEA_HepaRG_NFKB1: Life Technologies and Expression Analysis (LTEA) Assay for Nuclear Factor Kappa B Subunit 1 (NFKB1) using HepaRG (AID 2283521). The method, boiled down:
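Differentiated human HepaRG cells were exposed for 48 h in serum-free induction medium to eight concentrations (top 100 uM, half-log steps, 0.5% DMSO), in duplicate. NFKB1 mRNA was measured by TaqMan qRT-PCR, normalized to ACTB/GAPDH/POLR2A, and fitted bidirectionally against DMSO.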

Read-out in test [4]: Protein phosphatase 2A (PPP2R4), PTPA (gene 5524)
Put plainly: LTEA_HepaRG_PPP2R4: Life Technologies and Expression Analysis (LTEA) Assay for Protein phosphatase 2A (PPP2R4) using HepaRG (AID 2283522). The gist of the method:
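Expression was quantified by Fluidigm qRT-PCR normalised to three housekeeping genes after 48 h treatment. Human HepaRG cells received an 8-point series from 100 µM downward by half-logs, in duplicate with 0.5% DMSO vehicle and 1 mM phenobarbital as induction control.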

Read-out in test [5]: Phosphatase and tensin (PTEN), PTEN (gene 5728)
Put plainly: LTEA_HepaRG_PTEN: Life Technologies and Expression Analysis (LTEA) Assay for Phosphatase and tensin (PTEN) using HepaRG (AID 2283523). The method, boiled down: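 Read-out: TaqMan qRT-PCR of PTEN transcript, normalized to three housekeeping genes, fitted in both directions against 0.5% DMSO. Differentiated human HepaRG cultures received chemicals for 48 h, eight-point half-log series topping at 100 uM.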

Read-out in test [6]: solute carrier (SLC22A1), SLC22A1 (gene 6580)
Put plainly: LTEA_HepaRG_SLC22A1: Life Technologies and Expression Analysis (LTEA) Assay for solute carrier (SLC22A1) using HepaRG (AID 2283524). The method, boiled down:
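Transcript level of SLC22A1 quantified by qRT-PCR (normalized to three housekeeping genes) after 48 h chemical exposure of HepaRG cells, eight concentrations up to 100 µM, half-log steps, 0.5% DMSO vehicle. Gain or loss relative to DMSO fitted bidirectionally.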

Read-out in test [7]: NAD(P)H dehydrogenase [quinone] 1 (NQO1), NQO1 (gene 1728)
Put plainly: LTEA_HepaRG_NQO1: Life Technologies and Expression Analysis (LTEA) Assay for NAD(P)H dehydrogenase [quinone] 1 (NQO1) using HepaRG (AID 2283526). The gist of the method: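 NQO1 transcript induction or loss measured by TaqMan qRT-PCR, referenced to three housekeeping genes and fitted bidirectionally against 0.5% DMSO. HepaRG cultures exposed 48 h, duplicate, eight-point half-log series, top 100 uM.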

Read-out in test [8]: Nuclear factor erythroid 2-related factor 2 (Homo sapiens) (UniProt Q16236)
Nature of the test: LTEA_HepaRG_NFE2L2: Life Technologies and Expression Analysis (LTEA) Assay for Nuclear factor erythroid 2-related factor 2 (NFE2L2) Transcription Factor using HepaRG (AID 2283527).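 Note: TaqMan qRT-PCR transcript level normalised to ACTB GAPDH and POLR2A housekeeping genes.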 The gist of the method: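 NFE2L2 transcript level was read by qRT-PCR (housekeeping ACTB/GAPDH/POLR2A normalisation) after 48 h chemical treatment of HepaRG in serum-free induction medium. Duplicate 8-point half-log curves, top 100 uM, 0.5% DMSO vehicle; up- or down-regulation fitted against vehicle.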

Read-out in test [9]: succinate dehydrogenase complex iron sulfur subunit B (SDHB), SDHB (gene 6390)
Nature of the test: LTEA_HepaRG_SDHB: Life Technologies and Expression Analysis (LTEA) Assay for succinate dehydrogenase complex iron sulfur subunit B (SDHB) using HepaRG (AID 2283528). The gist of the method: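 HepaRG, 48 h exposure, 8-pt half-log series from 100 uM in 0.5% DMSO, duplicates. Readout: SDHB mRNA by Fluidigm qRT-PCR vs housekeeping genes; bidirectional fit relative to DMSO.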

Read-out in test [10]: solute carrier (SLCO1B1), SLCO1B1 (gene 10599)
Put plainly: LTEA_HepaRG_SLCO1B1: Life Technologies and Expression Analysis (LTEA) Assay for solute carrier (SLCO1B1) using HepaRG (AID 2283530). The gist of the method:
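Human HepaRG cultures treated for 48 h with an eight-concentration half-log series topping at 100 uM; SLCO1B1 measured by qRT-PCR and fitted bidirectionally relative to DMSO.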

Read-out in test [11]: sulfotransferase 2A1 (SULT2A1), SULT2A1 (gene 6822)
Nature of the test: LTEA_HepaRG_SULT2A1: Life Technologies and Expression Analysis (LTEA) Assay for sulfotransferase 2A1 (SULT2A1) using HepaRG (AID 2283531). The method, boiled down:
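Gene-expression endpoint in a human liver cell line: SULT2A1 mRNA change after 48 h chemical treatment, curves fitted in both directions relative to 0.5% DMSO vehicle. Concentrations spanned eight half-log steps from 100 uM.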

Read-out in test [12]: Transforming Growth Factor (TGFA), TGFA (gene 7039)
Nature of the test: LTEA_HepaRG_TGFA: Life Technologies and Expression Analysis (LTEA) Assay for Transforming Growth Factor (TGFA) using HepaRG (AID 2283532). The gist of the method:
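TGFA transcript quantified by qRT-PCR (Fluidigm arrays) against three housekeeping genes, after 48 hours chemical treatment of HepaRG cells. Top concentration 100 uM with half-log dilutions, 8 points, duplicates, 0.5% DMSO.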

Read-out in test [13]: Transforming Growth Factor (TGFB1), TGFB1 (gene 7040)
Put plainly: LTEA_HepaRG_TGFB1: Life Technologies and Expression Analysis (LTEA) Assay for Transforming Growth Factor (TGFB1) Transporter using HepaRG (AID 2283533). The method, boiled down: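 Eight-point concentration-response (max 100 uM, half-log) in HepaRG under serum-free induction conditions, 48 h. TGFB1 mRNA by qRT-PCR, housekeeping-normalized.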

Read-out in another test: TIMP1, TIMP1 (gene 7076)
Put plainly: LTEA_HepaRG_TIMP1: Life Technologies and Expression Analysis (LTEA) Assay for TIMP1 using HepaRG (AID 2283534).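 For outcome: TaqMan qRT-PCR signal normalized to ACTB GAPDH and POLR2A housekeeping genes.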 The gist of the method: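 TIMP1 induction or repression in HepaRG cells after 48 h chemical exposure (eight concentrations, highest 100 uM), assessed by normalized qRT-PCR with bidirectional fitting to DMSO controls.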

Read-out in test [14]: Tumor necrosis factor receptor 1 (TNFRSF1A), TNFRSF1A (gene 7132)
Put plainly: LTEA_HepaRG_TNFRSF1A: Life Technologies and Expression Analysis (LTEA) Assay for Tumor necrosis factor receptor 1 (TNFRSF1A) using HepaRG (AID 2283535). The gist of the method:
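Assay uses 48 h chemical treatment of differentiated HepaRG monolayers, tested in duplicate at eight concentrations from 100 uM downward in 0.5% DMSO. mRNA is normalized to ACTB, GAPDH and POLR2A, with induction or suppression fitted relative to vehicle.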

Read-out in test [15]: Thyroid Hormone Responsive (THRSP), THRSP (gene 7069)
Put plainly: LTEA_HepaRG_THRSP: Life Technologies and Expression Analysis (LTEA) Assay for Thyroid Hormone Responsive (THRSP) using HepaRG (AID 2283536). The method, boiled down: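 THRSP transcript quantified by Fluidigm qRT-PCR against three housekeeping genes after 48 h chemical exposure of HepaRG cells in serum-free induction medium; eight-point half-log series, top 100 uM, 0.5% DMSO vehicle, duplicate wells.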

Read-out in test [16]: Cellular tumor antigen p53 (Homo sapiens) (UniProt P04637)
Nature of the test: LTEA_HepaRG_TP53: Life Technologies and Expression Analysis (LTEA) Assay for Tumor Protein P53 (TP53) using HepaRG (AID 2283537). The gist of the method:
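HepaRG, 48 h exposure, top 100 uM, half-log 8-point, 0.5% DMSO vehicle, duplicates. Read: TP53 mRNA by TaqMan qRT-PCR, normalised to ACTB/GAPDH/POLR2A; bidirectional fit vs DMSO.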

Read-out in test [17]: UDP glucuronosyltransferase (UGT1A1), UGT1A1 (gene 54658)
Put plainly: LTEA_HepaRG_UGT1A1: Life Technologies and Expression Analysis (LTEA) Assay for UDP glucuronosyltransferase (UGT1A1) using HepaRG (AID 2283538). The gist of the method:
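UGT1A1 transcript level, measured by qRT-PCR with three housekeeping genes for normalization, after 48 h treatment of human HepaRG cells (0.5% DMSO, duplicates, up to 100 uM, half-log steps, 8 points). Curves fit both directions against DMSO baseline.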

Read-out in test [18]: Pyruvate Dehydrogenase Kinase 4 (PDK4), PDK4 (gene 5166)
Nature of the test: LTEA_HepaRG_PDK4: Life Technologies and Expression Analysis (LTEA) Assay for Pyruvate Dehydrogenase Kinase 4 (PDK4) using HepaRG (AID 2283525). The method, boiled down:
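Readout is qRT-PCR of PDK4 transcript, normalized to three housekeeping genes, with bidirectional fitting against 0.5% DMSO vehicle. Differentiated HepaRG cells were treated 48 h in serum-free induction medium, duplicate wells, eight-point half-log series topping at 100 uM.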

Read-out in test [19]: Signal transducer and activator of transcription 3 (Homo sapiens) (UniProt P40763)
Put plainly: LTEA_HepaRG_STAT3: Life Technologies and Expression Analysis (LTEA) Assay for Signal transducer and activator of transcription (STAT3) using HepaRG (AID 2283529). The method, boiled down:
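STAT3 transcript quantified by qRT-PCR against three housekeeping genes (ACTB, GAPDH, POLR2A), fitted both directions relative to DMSO. HepaRG cultures exposed 48 h to eight half-log concentrations, top 100 uM, 0.5% DMSO, serum-free induction medium.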

Each structure is given as a SMILES string. Activity calls are given as the source filed them. Rule for the calls: active = hit-call score of the fitted dose curve at least 0.9, where 1 is the maximum; inactive = score below 0.9.

Sequence of Nuclear factor NF-kappa-B p105 subunit (Homo sapiens) (P19838 whole entry, looked up): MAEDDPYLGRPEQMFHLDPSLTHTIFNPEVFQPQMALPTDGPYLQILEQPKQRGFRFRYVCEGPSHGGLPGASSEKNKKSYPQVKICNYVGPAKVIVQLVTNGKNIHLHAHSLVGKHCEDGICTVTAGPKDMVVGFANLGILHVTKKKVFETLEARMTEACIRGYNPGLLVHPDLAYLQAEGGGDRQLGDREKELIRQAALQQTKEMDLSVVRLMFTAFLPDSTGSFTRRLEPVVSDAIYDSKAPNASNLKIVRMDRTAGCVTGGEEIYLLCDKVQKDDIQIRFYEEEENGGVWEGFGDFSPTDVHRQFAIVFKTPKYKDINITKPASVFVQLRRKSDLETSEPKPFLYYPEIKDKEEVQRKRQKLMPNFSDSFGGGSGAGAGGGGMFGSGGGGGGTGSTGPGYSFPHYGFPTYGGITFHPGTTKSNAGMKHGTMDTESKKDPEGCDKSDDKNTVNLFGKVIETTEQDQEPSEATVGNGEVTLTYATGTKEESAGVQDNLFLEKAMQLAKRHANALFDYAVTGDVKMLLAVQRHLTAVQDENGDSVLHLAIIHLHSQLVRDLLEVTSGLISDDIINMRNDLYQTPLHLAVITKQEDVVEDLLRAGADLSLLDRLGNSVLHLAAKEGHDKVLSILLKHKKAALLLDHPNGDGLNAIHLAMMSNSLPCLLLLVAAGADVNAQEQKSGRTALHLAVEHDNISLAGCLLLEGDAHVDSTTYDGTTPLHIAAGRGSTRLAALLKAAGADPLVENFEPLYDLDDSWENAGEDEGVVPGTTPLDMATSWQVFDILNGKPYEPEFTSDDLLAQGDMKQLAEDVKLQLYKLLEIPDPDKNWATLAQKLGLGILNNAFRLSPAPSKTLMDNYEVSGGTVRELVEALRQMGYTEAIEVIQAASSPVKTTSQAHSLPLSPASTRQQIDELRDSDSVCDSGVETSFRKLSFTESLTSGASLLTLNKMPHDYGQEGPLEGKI
Sequence of Nuclear factor erythroid 2-related factor 2 (Homo sapiens) (Q16236 whole entry, looked up): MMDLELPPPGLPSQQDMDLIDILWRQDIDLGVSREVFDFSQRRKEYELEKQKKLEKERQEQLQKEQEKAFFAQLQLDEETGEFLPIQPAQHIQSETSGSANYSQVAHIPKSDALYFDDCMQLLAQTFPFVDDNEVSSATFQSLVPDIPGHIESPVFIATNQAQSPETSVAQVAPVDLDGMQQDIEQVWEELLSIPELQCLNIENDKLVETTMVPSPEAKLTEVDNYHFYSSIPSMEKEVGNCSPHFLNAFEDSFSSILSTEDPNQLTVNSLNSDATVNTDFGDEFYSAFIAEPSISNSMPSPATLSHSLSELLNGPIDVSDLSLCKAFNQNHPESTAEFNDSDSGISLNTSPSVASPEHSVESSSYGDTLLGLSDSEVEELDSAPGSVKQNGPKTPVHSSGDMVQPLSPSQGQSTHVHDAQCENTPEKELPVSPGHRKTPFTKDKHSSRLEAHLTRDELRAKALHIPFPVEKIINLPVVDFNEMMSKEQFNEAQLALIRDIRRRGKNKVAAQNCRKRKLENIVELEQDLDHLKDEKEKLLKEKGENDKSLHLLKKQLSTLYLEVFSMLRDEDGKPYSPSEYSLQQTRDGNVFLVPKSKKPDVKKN
Sequence of Cellular tumor antigen p53 (Homo sapiens) (P04637 whole entry, looked up): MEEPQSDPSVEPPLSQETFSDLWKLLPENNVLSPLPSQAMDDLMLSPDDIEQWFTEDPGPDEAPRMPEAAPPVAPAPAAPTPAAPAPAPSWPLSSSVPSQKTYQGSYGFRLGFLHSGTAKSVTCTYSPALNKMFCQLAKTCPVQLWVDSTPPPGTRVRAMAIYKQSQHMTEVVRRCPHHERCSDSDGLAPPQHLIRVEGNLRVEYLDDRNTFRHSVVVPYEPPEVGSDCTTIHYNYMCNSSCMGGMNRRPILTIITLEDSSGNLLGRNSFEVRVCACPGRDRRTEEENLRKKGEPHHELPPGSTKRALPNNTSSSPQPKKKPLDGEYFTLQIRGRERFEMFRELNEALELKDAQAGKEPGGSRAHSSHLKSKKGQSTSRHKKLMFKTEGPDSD
Sequence of Signal transducer and activator of transcription 3 (Homo sapiens) (P40763 whole entry, looked up): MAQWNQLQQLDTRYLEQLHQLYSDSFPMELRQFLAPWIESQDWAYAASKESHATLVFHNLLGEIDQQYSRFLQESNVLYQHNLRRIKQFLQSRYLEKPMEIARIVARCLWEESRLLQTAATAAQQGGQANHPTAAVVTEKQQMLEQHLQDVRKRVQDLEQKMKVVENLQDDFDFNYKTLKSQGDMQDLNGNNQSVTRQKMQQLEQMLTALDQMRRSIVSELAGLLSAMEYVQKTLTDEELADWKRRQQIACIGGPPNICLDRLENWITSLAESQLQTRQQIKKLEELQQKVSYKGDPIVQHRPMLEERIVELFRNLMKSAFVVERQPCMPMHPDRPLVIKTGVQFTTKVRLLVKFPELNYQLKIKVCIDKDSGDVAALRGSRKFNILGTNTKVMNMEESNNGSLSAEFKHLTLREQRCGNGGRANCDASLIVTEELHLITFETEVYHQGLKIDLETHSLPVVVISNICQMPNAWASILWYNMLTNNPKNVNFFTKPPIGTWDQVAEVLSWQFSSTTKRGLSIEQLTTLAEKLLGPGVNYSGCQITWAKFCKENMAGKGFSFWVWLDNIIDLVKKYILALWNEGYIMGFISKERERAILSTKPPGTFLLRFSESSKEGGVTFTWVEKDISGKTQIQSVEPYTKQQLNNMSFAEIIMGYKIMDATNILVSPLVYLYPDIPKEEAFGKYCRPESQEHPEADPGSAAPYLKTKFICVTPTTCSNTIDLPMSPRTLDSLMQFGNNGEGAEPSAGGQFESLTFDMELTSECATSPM

What is called AC50 is the concentration giving half of the maximal activity seen. On to `CCCCCCCCCCO`, for which the call in test [1], in test [2], in test [3], in test [4], in test [5] and in test [6] was inactive. Besides, the molecule was called inactive in test [7], in [8], in [9], in test [10], in test [11] and in test [12]. Also, the molecule was classed as inactive in [13], in test [14], in [15], in [16] and in test [17]. In the test with TIMP1, TIMP1 (gene 7076), the AC50 was 12.2 µM (active).
As to `Cc1ccc(C)c(C)c1`, the molecule was called inactive in test [1], in [2], in test [3], in test [5], in [6] and in [18]. Moreover, the call in [7], in test [8], in test [19], in test [10], in test [11] and in test [12] was inactive. Moreover, the outcome in [13] was “inactive”; in the test with TIMP1, TIMP1 (gene 7076) it was “inactive”; in [14], “inactive”; in test [16], “inactive”; in [17] it was “inactive”.
`OC[C@@H](O)[C@@H](O)[C@H](O)[C@H](O)CO`: the molecule was classed as inactive in test [1], in test [2], in test [3], in test [5], in test [6] and in test [18]. Further, the outcome in test [7], in [8], in [9], in [10], in test [11] and in [12] was inactive. Moreover, the outcome in test [13] is “inactive”; with TIMP1, TIMP1 (gene 7076), “inactive”; in test [14] it was “inactive”; in test [16], “inactive”; in test [17], “inactive”.
